Legend:
Assay in all cases: log2 ratio of Biotin-Ahx-Ub-VS probe labelling (fragment/DMSO); higher = less target engagement (more negative = stronger competition), active = hit call of the paper (q ≤ 0.05, log2 ratio ≤ -1)
Conditions in all cases: compound concentration: 200 uM; treatment time: 3 h
USP42 = target: T1, USP42 (UniProt Q9H9J4)
T1 sequence (whole entry): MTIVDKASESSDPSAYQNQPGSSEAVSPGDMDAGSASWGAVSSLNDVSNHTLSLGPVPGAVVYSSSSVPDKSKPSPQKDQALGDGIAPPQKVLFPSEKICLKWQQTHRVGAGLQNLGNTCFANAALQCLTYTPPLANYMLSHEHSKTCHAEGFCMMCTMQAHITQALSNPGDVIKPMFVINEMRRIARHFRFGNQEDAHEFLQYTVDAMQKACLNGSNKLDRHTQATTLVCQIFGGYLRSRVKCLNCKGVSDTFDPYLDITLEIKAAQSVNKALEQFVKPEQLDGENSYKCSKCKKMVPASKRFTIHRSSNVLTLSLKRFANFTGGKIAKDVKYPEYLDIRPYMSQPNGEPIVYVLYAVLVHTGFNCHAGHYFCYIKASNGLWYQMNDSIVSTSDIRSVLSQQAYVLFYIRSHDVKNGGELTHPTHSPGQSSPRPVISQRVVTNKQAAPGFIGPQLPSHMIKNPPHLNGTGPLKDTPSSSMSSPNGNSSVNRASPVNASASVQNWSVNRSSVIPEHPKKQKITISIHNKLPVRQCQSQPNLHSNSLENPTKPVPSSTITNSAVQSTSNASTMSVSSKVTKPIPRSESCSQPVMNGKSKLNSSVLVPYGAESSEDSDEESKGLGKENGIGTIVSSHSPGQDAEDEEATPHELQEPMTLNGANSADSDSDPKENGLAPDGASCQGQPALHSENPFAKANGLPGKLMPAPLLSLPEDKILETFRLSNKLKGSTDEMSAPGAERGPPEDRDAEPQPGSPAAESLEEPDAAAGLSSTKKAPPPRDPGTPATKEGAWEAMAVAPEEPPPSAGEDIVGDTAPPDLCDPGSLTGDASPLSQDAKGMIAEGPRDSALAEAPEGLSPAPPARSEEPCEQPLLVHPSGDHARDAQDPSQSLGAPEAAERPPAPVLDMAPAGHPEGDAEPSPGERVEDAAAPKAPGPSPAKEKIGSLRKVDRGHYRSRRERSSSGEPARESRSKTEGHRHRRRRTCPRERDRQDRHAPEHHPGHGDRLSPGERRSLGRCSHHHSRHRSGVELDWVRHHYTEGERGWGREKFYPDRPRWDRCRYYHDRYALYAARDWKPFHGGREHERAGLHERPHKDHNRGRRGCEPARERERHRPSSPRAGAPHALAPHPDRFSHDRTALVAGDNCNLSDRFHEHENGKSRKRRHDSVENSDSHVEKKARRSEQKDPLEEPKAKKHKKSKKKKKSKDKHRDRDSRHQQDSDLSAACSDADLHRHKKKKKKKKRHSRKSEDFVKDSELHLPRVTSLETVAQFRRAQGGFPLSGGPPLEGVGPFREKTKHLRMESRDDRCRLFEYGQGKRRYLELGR
Summary of the method: (§1)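 Average log2 ratios of fragment over vehicle were obtained by unpaired t-test from global-median-normalised Spectronaut label-free quantities. Proteins with ≥2 unique peptides were included. HEK293T lysate (495 µg per sample) was treated in triplicate with fragment at 200 µM or vehicle for 3 h, then with Biotin-Ahx-Ub-VS at 0.5 µM final for 1 h, and labelled DUBs were NeutrAvidin-enriched and run by diaPASEF LC-MS/MS.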

USP46 = USP46 (UniProt P62068)
Summary of the method: as §1

USP47 = target: T2, USP47 (UniProt Q96K76)
T2 sequence (whole entry): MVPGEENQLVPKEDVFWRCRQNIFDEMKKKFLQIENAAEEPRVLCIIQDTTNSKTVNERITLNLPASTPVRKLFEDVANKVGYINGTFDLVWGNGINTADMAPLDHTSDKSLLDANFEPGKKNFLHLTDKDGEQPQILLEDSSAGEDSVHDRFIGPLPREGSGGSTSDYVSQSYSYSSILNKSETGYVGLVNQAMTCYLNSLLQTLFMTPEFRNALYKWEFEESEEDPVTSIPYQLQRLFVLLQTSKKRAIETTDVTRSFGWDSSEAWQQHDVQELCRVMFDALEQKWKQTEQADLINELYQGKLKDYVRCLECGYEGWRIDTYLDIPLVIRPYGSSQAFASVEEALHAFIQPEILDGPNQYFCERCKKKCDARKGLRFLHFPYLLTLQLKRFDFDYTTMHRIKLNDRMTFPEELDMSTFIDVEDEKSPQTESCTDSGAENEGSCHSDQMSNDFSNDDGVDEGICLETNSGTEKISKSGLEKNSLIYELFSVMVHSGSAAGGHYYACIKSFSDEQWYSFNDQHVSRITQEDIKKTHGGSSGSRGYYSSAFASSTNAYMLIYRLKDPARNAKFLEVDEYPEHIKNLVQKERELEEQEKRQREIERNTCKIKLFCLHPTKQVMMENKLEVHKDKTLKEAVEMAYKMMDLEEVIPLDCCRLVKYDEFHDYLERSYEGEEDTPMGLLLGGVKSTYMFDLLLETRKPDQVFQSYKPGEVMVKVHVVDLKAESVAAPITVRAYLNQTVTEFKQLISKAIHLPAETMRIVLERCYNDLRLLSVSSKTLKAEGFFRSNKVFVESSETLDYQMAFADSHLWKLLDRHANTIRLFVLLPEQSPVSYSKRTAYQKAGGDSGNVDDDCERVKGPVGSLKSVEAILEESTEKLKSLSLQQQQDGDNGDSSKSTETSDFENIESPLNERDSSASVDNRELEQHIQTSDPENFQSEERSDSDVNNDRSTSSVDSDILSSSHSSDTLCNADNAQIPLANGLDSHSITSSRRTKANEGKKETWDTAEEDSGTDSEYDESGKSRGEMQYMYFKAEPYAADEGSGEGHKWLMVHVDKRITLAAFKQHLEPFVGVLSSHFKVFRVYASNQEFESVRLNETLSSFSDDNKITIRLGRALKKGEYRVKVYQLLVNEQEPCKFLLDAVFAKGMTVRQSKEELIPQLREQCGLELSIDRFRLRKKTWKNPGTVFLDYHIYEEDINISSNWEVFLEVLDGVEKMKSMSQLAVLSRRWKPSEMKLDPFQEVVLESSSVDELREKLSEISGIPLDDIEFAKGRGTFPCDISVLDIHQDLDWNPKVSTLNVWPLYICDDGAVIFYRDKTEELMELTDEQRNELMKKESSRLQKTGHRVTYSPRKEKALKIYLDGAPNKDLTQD
Summary of the method: as §1

USP48 = target: T3, USP48 (UniProt Q86UV5)
T3 sequence (whole entry): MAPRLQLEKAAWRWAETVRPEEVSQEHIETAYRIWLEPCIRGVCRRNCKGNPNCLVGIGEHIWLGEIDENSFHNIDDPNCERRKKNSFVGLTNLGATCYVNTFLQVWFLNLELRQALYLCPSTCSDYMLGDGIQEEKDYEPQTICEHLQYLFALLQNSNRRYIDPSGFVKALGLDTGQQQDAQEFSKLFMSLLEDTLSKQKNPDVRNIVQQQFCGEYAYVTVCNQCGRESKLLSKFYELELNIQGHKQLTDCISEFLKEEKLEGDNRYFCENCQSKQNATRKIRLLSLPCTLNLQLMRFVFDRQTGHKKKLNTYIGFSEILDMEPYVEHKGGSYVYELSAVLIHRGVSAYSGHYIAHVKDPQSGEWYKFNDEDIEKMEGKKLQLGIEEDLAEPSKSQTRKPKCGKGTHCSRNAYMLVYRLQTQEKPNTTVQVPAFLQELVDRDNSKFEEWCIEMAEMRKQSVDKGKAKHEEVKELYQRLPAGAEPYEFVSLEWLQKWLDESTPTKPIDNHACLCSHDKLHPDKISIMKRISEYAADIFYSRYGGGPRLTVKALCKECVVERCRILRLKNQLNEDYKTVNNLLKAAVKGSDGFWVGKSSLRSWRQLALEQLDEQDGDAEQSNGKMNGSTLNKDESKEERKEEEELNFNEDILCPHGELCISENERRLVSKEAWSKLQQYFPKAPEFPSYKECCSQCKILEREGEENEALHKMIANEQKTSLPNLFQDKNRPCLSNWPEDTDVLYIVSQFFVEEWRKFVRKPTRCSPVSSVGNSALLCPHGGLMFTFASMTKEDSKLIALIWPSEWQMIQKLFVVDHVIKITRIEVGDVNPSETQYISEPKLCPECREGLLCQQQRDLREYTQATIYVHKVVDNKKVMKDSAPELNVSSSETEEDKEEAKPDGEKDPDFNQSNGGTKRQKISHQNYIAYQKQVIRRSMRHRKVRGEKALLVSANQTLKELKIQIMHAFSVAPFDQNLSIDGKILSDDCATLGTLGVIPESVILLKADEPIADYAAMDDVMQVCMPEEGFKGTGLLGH
Summary of the method: as §1

USP5 = target: T4, USP5 (UniProt P45974)
T4 sequence (whole entry): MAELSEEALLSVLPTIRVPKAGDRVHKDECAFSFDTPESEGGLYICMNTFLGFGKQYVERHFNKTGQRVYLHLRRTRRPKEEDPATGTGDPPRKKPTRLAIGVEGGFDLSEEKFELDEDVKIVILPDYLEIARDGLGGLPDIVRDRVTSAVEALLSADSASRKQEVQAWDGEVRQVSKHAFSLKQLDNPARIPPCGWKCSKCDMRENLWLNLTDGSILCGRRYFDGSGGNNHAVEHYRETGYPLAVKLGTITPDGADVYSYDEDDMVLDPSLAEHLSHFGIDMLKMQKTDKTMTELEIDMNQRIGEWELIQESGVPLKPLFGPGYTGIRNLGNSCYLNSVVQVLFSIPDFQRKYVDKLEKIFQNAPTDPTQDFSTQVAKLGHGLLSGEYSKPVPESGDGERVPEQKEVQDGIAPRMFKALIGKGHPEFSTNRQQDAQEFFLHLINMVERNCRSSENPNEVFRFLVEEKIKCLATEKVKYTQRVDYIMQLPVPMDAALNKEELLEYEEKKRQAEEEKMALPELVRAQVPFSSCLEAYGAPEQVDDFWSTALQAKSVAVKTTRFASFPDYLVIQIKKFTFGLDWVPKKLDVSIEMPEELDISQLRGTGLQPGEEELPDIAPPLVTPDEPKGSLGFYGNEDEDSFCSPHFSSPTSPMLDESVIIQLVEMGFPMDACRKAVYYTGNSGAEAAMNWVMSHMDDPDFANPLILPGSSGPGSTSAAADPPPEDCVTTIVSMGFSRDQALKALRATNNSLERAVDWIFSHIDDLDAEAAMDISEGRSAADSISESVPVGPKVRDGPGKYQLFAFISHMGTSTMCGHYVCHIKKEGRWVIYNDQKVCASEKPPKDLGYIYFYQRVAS
Summary of the method: as §1

USP54 = USP54 (UniProt Q70EL1)
Summary of the method: as §1

USP7 = USP7 (UniProt Q93009)
Summary of the method: as §1

USP8 = target: T5, USP8 (UniProt P40818)
T5 sequence (whole entry): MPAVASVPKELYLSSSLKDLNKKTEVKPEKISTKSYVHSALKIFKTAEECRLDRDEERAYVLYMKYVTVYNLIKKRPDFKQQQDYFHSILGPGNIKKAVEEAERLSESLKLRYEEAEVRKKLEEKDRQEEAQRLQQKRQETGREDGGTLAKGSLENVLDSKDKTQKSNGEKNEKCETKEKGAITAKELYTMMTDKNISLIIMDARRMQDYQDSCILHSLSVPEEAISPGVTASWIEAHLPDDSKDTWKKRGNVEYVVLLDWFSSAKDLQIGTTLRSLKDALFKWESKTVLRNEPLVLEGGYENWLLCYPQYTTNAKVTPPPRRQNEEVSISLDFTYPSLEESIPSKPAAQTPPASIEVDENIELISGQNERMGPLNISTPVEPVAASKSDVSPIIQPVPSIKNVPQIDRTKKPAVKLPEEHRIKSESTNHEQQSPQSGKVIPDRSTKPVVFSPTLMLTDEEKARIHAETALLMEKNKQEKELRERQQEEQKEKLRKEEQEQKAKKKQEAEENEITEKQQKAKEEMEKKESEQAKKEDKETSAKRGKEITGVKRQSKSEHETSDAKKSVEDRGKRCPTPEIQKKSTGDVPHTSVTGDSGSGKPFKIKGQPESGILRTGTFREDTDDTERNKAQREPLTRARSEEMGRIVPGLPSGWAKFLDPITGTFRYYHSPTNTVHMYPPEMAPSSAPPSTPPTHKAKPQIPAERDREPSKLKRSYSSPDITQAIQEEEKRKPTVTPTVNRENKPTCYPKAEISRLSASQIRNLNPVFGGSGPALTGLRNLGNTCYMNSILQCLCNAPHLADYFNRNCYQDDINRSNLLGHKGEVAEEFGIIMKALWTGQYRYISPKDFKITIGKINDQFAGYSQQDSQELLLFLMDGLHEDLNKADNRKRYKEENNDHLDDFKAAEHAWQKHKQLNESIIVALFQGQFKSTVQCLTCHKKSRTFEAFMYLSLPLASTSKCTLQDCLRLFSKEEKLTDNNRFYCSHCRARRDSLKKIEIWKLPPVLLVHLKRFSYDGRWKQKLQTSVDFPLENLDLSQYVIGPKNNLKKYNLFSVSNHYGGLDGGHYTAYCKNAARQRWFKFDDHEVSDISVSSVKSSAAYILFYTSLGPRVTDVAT
Summary of the method: as §1

USP9X = USP9X (UniProt Q93008)
Summary of the method: as §1

UniProt O00487 = target: UniProt O00487
Summary of the method: as §1

Measured: log2 ratio of Biotin-Ahx-Ub-VS probe labelling

Sequence of USP54 (Q70EL1 whole entry): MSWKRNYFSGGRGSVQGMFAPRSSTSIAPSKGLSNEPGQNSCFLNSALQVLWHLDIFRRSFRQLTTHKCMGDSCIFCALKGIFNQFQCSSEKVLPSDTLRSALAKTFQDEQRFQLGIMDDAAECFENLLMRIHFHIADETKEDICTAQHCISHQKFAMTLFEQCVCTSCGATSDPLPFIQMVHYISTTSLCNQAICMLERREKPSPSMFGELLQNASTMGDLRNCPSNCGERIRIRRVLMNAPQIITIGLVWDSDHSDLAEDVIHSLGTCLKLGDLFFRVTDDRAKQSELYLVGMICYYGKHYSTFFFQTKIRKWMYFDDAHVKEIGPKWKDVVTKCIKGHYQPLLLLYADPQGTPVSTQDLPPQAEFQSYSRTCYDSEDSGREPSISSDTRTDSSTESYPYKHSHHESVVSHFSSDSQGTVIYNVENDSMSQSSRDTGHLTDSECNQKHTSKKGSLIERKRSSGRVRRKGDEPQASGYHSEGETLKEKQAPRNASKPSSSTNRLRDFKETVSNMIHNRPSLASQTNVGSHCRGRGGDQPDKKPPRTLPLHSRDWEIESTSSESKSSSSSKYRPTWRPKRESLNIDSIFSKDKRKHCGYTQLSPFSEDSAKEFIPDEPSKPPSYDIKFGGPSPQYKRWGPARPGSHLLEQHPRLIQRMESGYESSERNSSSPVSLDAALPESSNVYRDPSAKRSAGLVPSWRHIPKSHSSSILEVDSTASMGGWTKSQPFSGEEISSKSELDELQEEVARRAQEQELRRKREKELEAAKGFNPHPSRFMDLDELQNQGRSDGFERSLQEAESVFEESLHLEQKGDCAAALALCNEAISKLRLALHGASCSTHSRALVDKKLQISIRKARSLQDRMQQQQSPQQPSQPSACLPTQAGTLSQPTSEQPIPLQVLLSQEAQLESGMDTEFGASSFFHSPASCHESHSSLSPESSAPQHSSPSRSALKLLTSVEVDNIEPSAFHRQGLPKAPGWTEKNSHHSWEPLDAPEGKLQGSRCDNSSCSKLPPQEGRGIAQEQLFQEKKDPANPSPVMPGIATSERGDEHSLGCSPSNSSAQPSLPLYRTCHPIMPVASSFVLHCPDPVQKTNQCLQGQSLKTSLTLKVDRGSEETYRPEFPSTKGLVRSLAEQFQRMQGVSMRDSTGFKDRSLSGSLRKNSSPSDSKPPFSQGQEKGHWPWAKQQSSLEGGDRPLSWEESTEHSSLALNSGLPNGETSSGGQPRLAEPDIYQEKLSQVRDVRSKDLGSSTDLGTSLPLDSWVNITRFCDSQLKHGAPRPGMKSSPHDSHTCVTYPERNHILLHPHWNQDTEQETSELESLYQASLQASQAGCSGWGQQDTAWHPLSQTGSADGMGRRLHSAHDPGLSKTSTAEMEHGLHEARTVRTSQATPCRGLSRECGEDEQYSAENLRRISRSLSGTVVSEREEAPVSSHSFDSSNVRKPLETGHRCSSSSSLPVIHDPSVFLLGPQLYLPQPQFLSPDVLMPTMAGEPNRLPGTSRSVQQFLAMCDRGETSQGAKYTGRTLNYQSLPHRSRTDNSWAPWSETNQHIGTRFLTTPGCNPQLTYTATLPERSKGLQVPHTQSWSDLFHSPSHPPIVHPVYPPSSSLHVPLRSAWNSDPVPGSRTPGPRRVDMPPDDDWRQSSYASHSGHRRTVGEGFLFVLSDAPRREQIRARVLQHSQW
Sequence of USP46 (P62068 whole entry): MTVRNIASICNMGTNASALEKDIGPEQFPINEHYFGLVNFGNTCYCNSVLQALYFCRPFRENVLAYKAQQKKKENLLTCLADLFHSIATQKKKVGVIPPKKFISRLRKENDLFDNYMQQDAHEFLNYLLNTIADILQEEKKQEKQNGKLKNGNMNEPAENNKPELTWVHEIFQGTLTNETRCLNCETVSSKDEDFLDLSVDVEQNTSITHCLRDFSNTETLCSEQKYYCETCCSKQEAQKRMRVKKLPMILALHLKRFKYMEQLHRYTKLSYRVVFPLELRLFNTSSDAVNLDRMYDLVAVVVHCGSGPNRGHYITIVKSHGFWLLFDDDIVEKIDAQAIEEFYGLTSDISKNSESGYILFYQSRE
Sequence of USP7 (Q93009 whole entry, looked up): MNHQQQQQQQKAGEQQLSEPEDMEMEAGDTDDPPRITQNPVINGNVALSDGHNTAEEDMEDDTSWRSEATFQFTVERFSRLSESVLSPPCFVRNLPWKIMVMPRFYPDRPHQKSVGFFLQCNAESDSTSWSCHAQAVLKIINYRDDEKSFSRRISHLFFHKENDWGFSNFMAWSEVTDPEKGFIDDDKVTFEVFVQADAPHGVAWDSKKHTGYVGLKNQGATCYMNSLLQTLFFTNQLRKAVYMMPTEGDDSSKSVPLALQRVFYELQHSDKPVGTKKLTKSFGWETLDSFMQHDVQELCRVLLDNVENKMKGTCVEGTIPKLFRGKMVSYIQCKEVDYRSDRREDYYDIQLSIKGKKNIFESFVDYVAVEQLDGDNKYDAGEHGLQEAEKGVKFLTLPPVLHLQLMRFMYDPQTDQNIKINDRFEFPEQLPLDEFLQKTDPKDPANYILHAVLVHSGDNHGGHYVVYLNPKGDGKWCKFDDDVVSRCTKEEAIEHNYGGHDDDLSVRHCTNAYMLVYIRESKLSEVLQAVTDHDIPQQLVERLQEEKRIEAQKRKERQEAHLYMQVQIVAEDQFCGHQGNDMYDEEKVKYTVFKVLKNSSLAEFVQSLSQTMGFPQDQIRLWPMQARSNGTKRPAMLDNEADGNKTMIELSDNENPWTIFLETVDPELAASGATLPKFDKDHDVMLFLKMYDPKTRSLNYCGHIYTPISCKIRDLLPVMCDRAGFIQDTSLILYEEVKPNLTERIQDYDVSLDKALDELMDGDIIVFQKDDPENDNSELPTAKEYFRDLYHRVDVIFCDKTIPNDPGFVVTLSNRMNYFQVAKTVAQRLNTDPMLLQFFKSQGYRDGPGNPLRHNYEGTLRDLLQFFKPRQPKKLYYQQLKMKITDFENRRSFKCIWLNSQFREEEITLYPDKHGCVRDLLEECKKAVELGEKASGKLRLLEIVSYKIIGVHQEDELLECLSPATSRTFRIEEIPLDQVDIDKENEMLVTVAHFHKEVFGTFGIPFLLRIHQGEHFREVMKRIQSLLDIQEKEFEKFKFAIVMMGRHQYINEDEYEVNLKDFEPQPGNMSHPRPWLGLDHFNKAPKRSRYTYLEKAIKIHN
Sequence of UniProt O00487 (O00487 whole entry): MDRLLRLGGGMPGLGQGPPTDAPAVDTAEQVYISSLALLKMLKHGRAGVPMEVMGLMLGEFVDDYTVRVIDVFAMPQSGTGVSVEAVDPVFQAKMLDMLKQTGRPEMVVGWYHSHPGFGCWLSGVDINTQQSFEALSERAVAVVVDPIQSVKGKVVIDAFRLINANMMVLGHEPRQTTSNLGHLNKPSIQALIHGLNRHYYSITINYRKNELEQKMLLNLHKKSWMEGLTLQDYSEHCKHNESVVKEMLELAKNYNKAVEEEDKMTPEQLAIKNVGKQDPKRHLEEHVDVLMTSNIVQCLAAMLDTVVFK

COc1ccc(C2CCCN2C(=O)CCl)c(OC)c1 (stereo not given)
active: USP7 -1.23
inactive: USP42 0.426 | USP46 -0.295 | USP47 -0.378 | USP48 -0.744 | USP5 0.0602 | USP54 0.223 | USP8 -0.00675 | USP9X -0.271 | UniProt O00487 -0.0639
